Source: PubChem BioAssay (NCATS)
Records with an inconclusive call do not appear. The source made the active and inactive calls. Unless noted, calls come from the whole dose curve; as a rule, active = well fitted curve in the direction sought with a large enough effect; inconclusive = small, poorly fitted or top-dose-only effect, or another doubt; inactive = no such curve, though single readings can be large; an effect the other way counts as inactive or inconclusive.

Legend:
[1] = biological target: DNA polymerase III PolC-type (Bacillus subtilis (strain 168)) (UniProt P13267); experiment: qHTS Validation Assay for the Inhibitors of DNA Replication in Gram-Positive Bacteria (AID 485295);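 note: PicoGreen fluorescence of double-stranded DNA made on primed circular M13 template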
In short: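 Reconstituted B. subtilis holoenzyme (Pol III, beta clamp, SSB, primase) was preincubated with compound at room temperature, then given single-stranded circular M13Gori plus dNTPs and NTPs. EDTA-containing PicoGreen stopped the reaction, and dsDNA product was read by fluorescence.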

[2] = biological target: Tumor susceptibility gene 101 protein (Homo sapiens) (UniProt Q99816); experiment: qHTS Validation Assay for Iinhibitors of HIV-1 Budding by Blocking the Interaction of PTAP/TSG101 (AID 485342; calls by dose curve)
In short: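 Tsg101 binding domain (10 uM final) in pH 7.5 HEPES/NaCl/Tween 20/EDTA/TCEP buffer was mixed with pin-transferred compounds, then FITC-labeled PTAP peptide (50 nM final) was added; after 20 min at r.t., fluorescence polarization was read.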

[3] = qHTS Validation Assay to Find Inhibitors of Chronic Active B-Cell Receptor Signaling (AID 485345; active = well fitted curve in the direction sought with a large enough effect in the main read-out, with a control signal flat, not every such curve was filed as active)
In short: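 TMD8 ABC-DLBCL cells with dox-inducible green luciferase–IκBα fusion and red native luciferase; compounds 46 uM–3 nM, 4 h at 37C with doxycycline in 0.5% FBS IMDM. Green/red ratio normalized to basal and 10 uM MG-132.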

[4] = biological target: ATP-dependent 6-phosphofructokinase (Trypanosoma brucei brucei) (UniProt O15648); experiment: qHTS Validation Assay to Find Inhibitors of T. brucei phosphofructokinase (AID 485368); details: T. brucei PFK enzyme assay, qHTS 7-point titration; at 57.5 µM (top of the series)
In short: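 qHTS format, up to 57 uM. PFK 1.25 nM; F6P 0.5 mM; ATP 0.1 mM; 5 mM MgCl2, 0.01% Tween20, 0.1% BSA; 0.1 M TEA pH 8.0; 45 min RT; ADP-Glo readout; no-enzyme control = full inhibition.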

[5] = Quantitative high throughput screen for delayed death inhibitors of the malarial parasite plastid, 48 hour incubation (AID 488752); note: nearly all actives have a fitted effect of over 65% in size
In short: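 One-generation (48 h) growth assay: a decrease in luciferase signal from an integrated reporter in P. falciparum-infected red cells (0.1% parasitemia, 2% hematocrit) after compound exposure at 37 C indicates parasite inhibition.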

[6] = biological target: Thioredoxin reductase 1, cytoplasmic (Rattus norvegicus) (UniProt O89049); experiment: qHTS Assay for Substrates of Mammalian Selenoprotein Thioredoxin Reductase 1 (TrxR1) (AID 488772);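 note: a drop in NADPH fluorescence below the no-compound background marks a TrxR1 substrate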
In short: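 In this dual-purpose format, potential substrates are identified from the first fluorescence read after selenite addition, not from the 8-minute delta. Rat enzyme is preincubated with NADPH and then with compound at ~22 deg C.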

[7] = biological target: Thioredoxin reductase 1, cytoplasmic (Rattus norvegicus) (UniProt O89049); experiment: qHTS Assay for Inhibitors of Mammalian Selenoprotein Thioredoxin Reductase 1 (TrxR1) (AID 488773); details: Potency: inhibition;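 note: drop in NADPH fluorescence over an 8 min run after selenite addition; nearly all actives have a fitted effect of over 40% in size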
In short: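 Inhibition is scored from the loss of NADPH fluorescence between first and last reads of an 8-min kinetic run. Selenite (400 uM) was the substrate, added after 15 min compound preincubation at room temperature.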

[8] = biological target: Flap endonuclease 1 (Homo sapiens) (UniProt P39748); experiment: qHTS Validation Assay for the Inhibitors of Human Flap endonuclease 1 (FEN1) (AID 488816)
In short: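 Steps: add FEN1 (10 nM reagent) or buffer only; pin compounds; hold 15 min at room temperature; start with substrate, 50 nM final; read at 0 and 15 min; correct, normalize and fit a four-parameter Hill curve.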

[9] = biological target: M-phase phosphoprotein 8 (Homo sapiens) (UniProt Q99549); experiment: qHTS Validation Assay for Inhibitors for MPP8 Chromodomain Interactions with Methylated Histone Tails (AID 488949);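 note: AlphaScreen signal from MPP8 chromodomain bound to biotinylated H3K9me3 peptide; top concentration of the series differs between compounds; nearly all actives have a fitted effect of over 55% in size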
In short: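 MPP8 (50 nM) was preincubated with biotinylated H3(1-18)K9me3 peptide (50 nM) in PBS pH 7.4, 0.01% Tween-20 for 30 min at room temperature, then with compounds for 30 min; binding was detected by AlphaScreen.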

[10] = biological target: Chromobox protein homolog 1 (Homo sapiens) (UniProt P83916); experiment: qHTS Validation Assay for Inhibitors of HP1-beta Chromodomain Interactions with Methylated Histone Tails (AID 488953);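 note: loss of AlphaScreen luminescence from HP1-beta binding biotinylated H3K9me3 peptide; nearly all actives have a fitted effect of over 50% in size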
In short: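 AlphaScreen proximity signal from streptavidin donor and nickel chelate acceptor beads (final 10 ug/mL) after 30 min dark incubation. Compounds had 30 min at room temperature with preformed complex of 50 nM HP1-beta and 50 nM b-H3(1-18)K9me3 in PBS pH 7.4 with 0.01% Tween-20.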

[11] = biological target: Methanococcus maripaludis chaperonin (MmCpn) (UniProt Q6LX38); experiment: High-Throughput Screening for Modulators of Cytosolic Chaperonin Activity: MmCpn Primary Screen (AID 488978);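 note: 50 nM MmCpn enzyme hydrolysing 30 µM ATP at 37 °C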
In short: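 MmCpn (50 nM final) was preincubated with compound 5 min at RT, then 30 uM ATP (final) was added and the reaction ran 10 min at 37C. ADP produced was detected by Transcreener HTRF (ex 320 nm; em 590/665 nm).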

[12] = biological target: Transient receptor potential cation channel subfamily V member 1 (Homo sapiens) (UniProt Q8NER1); experiment: HTS Assay for Compounds that Act as Enhancers of the Vanilloid Receptor 1 (AID 488979)
In short: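 TRPV1-expressing cells loaded with Fluo-8 calcium dye; compounds added and calcium influx read kinetically for 3 min (agonist phase), then capsaicin at EC20 added and read 2 min more for enhancement. Fluorescence ex 480/em 520 nm.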

[13] = biological target: Thyrotropin receptor (Homo sapiens) (UniProt P16473); experiment: qHTS Assay for Antagonists of the Thyroid Stimulating Hormone Receptor (AID 488980)
In short: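 HEK293 cells transfected with human TSHR, suspended in HEPES-buffered HBSS with 70 uM RO 20-1724, were treated with compounds plus TSH at EC80 (4 nM final). cAMP was measured by competitive HTRF (cryptate anti-cAMP antibody, cAMP-d2 acceptor).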

[14] = biological target: D(1A) dopamine receptor (Homo sapiens) (UniProt P21728); experiment: HTS Assay for Allosteric Agonists of the Human D1 Dopamine Receptor: Primary Screen for Agonists (AID 488981)
In short: (§1)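 Tetracycline-induced HEK293 T-REx cells force-coupled to calcium signalling were incubated overnight at 30 C and dye-loaded at room temperature. Calcium flux over 180 s after compound addition flagged agonists; a further 180 s read after EC20 dopamine flagged potentiators.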

[15] = biological target: D(1A) dopamine receptor (Homo sapiens) (UniProt P21728); experiment: HTS Assay for Allosteric Agonists of the Human D1 Dopamine Receptor: Primary Screen for Potentiators (AID 488982)
In short: as §1

[16] = biological target: D(1A) dopamine receptor (Homo sapiens) (UniProt P21728); experiment: HTS Assay for Allosteric Agonists of the Human D1 Dopamine Receptor: Primary Screen for Antagonists (AID 488983);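 note: calcium flux response to an EC80 dopamine challenge measured with no-wash dye; nearly all actives have a fitted effect of over 65% in size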
In short: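 Calcium-flux read-out in inducible HEK293 T-REx cells expressing D1, dye-loaded 30–90 min at room temperature. Kinetic reads: 180 s after compound (agonist phase), then 180 s after an EC80 dopamine challenge.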

[17] = biological target: Beta-2 adrenergic receptor (Homo sapiens) (UniProt P07550); experiment: qHTS validation assay of beta-arrestin-biased ligands of beta2-adrenergic receptor (AID 485366)
In short: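 Compound series up to 46 microM applied to beta2-AR/beta-arrestin Tango cells, 18 hr, 37 degrees C, 5% CO2. Read-out: tTA-driven luciferase luminescence, converted to %Activity; concentration-response curves assigned curve classes.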

[18] = biological target: ATP-dependent 6-phosphofructokinase (Trypanosoma brucei brucei) (UniProt O15648); experiment: qHTS Assay to Find Inhibitors of T. brucei phosphofructokinase: hit validation (AID 492961);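 note: luminescence reports ADP formed as PFK phosphorylates fructose-6-phosphate with ATP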
In short: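 PFK 1.25 nM, F6P 0.5 mM, ATP 0.1 mM, MgCl2 5 mM, 0.1 M TEA pH 8.0, Tween20 0.01%, BSA 0.1%; 45 min RT. ADP-Glo two-step detection, luminescence. qHTS titration; curve fitting with curve-class categorization.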

Measured: Potency

Sequence of Flap endonuclease 1 (Homo sapiens) (P39748 whole entry, looked up): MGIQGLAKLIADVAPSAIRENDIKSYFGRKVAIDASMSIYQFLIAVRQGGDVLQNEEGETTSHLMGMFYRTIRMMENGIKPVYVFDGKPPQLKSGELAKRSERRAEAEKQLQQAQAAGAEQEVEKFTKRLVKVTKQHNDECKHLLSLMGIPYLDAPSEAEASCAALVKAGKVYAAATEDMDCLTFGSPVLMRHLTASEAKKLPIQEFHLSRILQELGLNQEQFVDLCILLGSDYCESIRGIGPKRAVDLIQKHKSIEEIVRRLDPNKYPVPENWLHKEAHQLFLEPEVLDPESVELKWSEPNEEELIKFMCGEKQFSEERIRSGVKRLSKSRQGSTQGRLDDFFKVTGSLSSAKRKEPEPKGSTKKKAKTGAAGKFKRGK
Sequence of Tumor susceptibility gene 101 protein (Homo sapiens) (Q99816 whole entry, looked up, the tested form may be a part): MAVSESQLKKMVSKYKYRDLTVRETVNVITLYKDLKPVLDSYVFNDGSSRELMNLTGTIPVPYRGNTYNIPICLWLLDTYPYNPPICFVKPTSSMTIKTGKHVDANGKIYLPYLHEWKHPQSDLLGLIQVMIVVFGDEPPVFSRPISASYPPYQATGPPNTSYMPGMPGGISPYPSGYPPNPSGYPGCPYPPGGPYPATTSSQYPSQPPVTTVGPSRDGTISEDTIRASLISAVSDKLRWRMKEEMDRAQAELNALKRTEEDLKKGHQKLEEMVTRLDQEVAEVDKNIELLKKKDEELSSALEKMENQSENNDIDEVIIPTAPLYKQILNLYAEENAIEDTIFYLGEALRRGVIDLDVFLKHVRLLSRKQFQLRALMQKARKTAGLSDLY
Sequence of Transient receptor potential cation channel subfamily V member 1 (Homo sapiens) (Q8NER1 whole entry, looked up): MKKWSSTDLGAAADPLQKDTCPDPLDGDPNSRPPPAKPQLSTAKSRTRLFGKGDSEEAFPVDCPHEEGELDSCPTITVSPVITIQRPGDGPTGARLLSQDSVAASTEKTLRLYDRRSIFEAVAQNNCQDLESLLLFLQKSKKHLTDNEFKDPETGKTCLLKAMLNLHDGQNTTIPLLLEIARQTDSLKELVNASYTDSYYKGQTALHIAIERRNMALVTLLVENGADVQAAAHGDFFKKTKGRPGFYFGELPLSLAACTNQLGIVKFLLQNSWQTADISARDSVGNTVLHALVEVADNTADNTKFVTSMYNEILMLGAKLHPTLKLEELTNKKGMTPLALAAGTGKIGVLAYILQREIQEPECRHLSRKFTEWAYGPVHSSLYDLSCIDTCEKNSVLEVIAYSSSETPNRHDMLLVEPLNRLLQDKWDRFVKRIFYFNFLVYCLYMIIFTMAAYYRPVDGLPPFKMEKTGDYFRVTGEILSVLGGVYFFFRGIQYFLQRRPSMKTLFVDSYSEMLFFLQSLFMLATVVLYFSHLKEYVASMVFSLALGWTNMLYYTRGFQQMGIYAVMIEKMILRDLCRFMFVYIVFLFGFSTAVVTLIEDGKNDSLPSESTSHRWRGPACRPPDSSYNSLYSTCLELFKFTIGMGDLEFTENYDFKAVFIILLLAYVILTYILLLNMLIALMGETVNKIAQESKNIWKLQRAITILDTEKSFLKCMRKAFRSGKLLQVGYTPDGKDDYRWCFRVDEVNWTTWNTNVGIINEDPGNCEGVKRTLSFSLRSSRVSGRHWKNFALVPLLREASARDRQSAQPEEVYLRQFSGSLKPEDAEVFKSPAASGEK
Sequence of ATP-dependent 6-phosphofructokinase (Trypanosoma brucei brucei) (O15648 whole entry, looked up): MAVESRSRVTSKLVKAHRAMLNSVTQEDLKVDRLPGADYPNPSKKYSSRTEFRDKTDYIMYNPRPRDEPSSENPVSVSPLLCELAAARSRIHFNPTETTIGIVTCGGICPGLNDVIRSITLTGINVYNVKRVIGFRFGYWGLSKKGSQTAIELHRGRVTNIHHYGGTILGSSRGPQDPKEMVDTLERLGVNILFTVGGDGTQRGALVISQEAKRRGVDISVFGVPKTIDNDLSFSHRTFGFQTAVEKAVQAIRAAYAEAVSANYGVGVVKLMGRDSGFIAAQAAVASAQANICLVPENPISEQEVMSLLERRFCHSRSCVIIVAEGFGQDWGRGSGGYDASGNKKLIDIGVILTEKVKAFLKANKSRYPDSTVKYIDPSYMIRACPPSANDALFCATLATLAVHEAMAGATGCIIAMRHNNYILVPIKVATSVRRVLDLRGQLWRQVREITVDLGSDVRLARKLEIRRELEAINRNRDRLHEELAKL
Sequence of DNA polymerase III PolC-type (Bacillus subtilis (strain 168)) (P13267 whole entry, looked up): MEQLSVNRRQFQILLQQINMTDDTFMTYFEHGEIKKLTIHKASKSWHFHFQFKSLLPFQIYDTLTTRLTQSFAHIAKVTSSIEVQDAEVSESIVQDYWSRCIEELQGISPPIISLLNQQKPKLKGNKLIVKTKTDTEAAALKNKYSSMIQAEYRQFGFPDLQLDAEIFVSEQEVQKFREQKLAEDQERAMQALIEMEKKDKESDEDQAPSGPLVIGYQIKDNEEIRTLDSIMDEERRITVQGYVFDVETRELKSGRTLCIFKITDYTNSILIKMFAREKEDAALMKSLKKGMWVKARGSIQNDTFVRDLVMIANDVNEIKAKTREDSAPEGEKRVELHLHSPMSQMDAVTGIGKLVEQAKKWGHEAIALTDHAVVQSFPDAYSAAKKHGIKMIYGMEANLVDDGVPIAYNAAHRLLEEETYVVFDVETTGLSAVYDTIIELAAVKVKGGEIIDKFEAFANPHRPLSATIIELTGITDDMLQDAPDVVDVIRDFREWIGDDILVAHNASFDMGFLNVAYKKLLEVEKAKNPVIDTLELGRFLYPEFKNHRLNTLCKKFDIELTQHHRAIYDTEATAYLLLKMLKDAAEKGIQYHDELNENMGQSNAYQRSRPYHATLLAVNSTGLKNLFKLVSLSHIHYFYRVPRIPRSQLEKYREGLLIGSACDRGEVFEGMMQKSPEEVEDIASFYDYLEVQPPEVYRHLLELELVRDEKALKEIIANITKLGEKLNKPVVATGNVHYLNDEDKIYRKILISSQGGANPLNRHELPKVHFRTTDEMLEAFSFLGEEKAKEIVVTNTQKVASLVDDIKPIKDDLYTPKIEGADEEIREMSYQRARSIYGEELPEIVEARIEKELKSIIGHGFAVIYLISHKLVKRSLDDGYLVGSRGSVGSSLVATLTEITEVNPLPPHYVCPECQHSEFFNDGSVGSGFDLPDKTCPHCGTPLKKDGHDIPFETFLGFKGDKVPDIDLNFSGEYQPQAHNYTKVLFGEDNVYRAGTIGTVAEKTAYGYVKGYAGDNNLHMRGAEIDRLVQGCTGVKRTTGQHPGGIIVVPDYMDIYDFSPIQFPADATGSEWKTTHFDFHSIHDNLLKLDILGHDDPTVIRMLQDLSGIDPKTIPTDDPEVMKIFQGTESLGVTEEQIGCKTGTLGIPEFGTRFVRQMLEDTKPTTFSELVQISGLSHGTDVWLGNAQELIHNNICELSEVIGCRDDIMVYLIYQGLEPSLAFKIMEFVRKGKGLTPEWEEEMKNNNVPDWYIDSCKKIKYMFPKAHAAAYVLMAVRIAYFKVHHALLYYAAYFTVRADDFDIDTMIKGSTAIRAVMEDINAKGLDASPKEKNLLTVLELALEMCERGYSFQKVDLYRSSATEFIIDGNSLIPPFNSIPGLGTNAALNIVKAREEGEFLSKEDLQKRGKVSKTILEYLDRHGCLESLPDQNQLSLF
Sequence of Thioredoxin reductase 1, cytoplasmic (Rattus norvegicus) (O89049 whole entry, looked up): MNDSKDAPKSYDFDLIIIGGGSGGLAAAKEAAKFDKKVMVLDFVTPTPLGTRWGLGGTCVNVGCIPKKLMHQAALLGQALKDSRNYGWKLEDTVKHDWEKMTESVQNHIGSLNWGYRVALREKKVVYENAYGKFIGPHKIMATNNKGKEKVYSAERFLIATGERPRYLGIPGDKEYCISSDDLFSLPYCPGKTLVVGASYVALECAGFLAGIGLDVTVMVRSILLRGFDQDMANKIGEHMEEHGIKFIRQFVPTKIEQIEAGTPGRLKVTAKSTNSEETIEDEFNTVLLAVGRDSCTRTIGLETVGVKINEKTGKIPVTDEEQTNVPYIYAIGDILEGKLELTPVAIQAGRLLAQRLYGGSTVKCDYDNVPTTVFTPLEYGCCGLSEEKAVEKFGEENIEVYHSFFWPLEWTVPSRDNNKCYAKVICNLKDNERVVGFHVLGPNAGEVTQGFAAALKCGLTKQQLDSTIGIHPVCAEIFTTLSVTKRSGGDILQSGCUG
Sequence of D(1A) dopamine receptor (Homo sapiens) (P21728 whole entry, looked up): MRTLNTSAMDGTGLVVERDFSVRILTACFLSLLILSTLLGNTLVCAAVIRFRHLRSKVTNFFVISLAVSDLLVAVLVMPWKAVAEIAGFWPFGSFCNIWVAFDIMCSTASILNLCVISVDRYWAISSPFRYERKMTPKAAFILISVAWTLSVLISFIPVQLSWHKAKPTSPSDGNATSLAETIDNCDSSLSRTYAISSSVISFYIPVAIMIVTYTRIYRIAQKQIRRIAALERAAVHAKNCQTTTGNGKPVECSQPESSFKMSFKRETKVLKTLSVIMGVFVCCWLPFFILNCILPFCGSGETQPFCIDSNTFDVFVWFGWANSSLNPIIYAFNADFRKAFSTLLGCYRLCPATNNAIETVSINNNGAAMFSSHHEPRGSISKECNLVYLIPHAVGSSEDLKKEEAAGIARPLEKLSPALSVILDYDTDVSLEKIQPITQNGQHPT
Sequence of Chromobox protein homolog 1 (Homo sapiens) (P83916 whole entry, looked up): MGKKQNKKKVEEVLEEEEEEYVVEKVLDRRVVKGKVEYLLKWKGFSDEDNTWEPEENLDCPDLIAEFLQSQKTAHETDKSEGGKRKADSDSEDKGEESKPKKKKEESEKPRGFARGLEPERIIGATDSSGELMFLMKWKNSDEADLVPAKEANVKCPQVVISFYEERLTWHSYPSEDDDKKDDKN

CCCN1CCO[C@@H]2c3cc(O)ccc3OC[C@H]21
not listed: [17] | [18]
inactive: all other assays above

C[N+]1(C)C2CCC1CC(OC(=O)C(CO)c1ccccc1)C2 (stereo unspecified)
not listed: [8] | [17] | [18]
inactive: all other assays above

CC[C@@H](C(N)=O)N1CCCC1=O
not listed: [5] | [8] | [12] | [13] | [17] | [18]
inactive: all other assays above

NCCc1c[nH]c2ccc(O)cc12
not listed: [17] | [18]
inactive: all other assays above

CC(C)Oc1cccnc1N(C)C1CCN(Cc2ccccc2)CC1
not listed: [4] | [10] | [16] | [17] | [18]
inactive: all other assays above

c1ccc(C2(c3ccccc3)CC2C2=NCCN2)cc1 (stereo unspecified)
not listed: [5] | [8] | [12] | [13]
inactive: all other assays above

NC(CP(=O)(O)O)C(=O)O (stereo unspecified)
not listed: [8] | [17] | [18]
inactive: all other assays above
